Measured values as given in PubChem BioAssay (NCI).
Several values for one entry are separate records, joined by “and”; a condition that tells them apart may be missing. Equal values may be shown once. About 83,000 compounds went through this panel and 20% of them were active in at least one assay; those are over-represented in the sample as a whole.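 Single-concentration screen, 48 h exposure, 96-well plates. Endpoint: percent growth. Below 10 = active.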 Unmarked numbers belong to inactive results. Activity calls are given as the source filed them.

What follows are compounds tested on MDA-MB-468 breast (assay: NCI-60 one-dose screen, 48 h (100 = growth as untreated, 0 = no growth, -100 = all killed)). Conditions: 10 µM unless noted.

`COc1ccc2cc(-c3nc(C)c(C(C)=O)c(-c4ccc(C)cc4)n3)ccc2c1` was tested. Which growth did it give?
The growth was 74.4%.

Which growth does the source give for `COc1ccc(-c2nc3sc4c(c3c(=O)[nH]2)CCCC4)c2ccccc12` here?
The growth was 25%.

`COc1cc(NC(=O)SC2=NCCS2)cc(OC)c1` was tested. Which growth did it give?
Its growth is 93.3%.

Which growth does the source give for `COc1ccccc1/C=C1\Oc2cc(OCCN3CCCC3)ccc2C1=O` here?
The growth was 56.3%.

`CCS(=O)(=O)CCCl` was tested. Which growth did it give?
The growth was 101%.

With `COc1ccc(/C=N/NC(=O)c2cnn3c2NC(c2ccccc2)C3)cc1OC` (stereo not given) as the compound, how does the growth read?
Its growth is 34.8%.

For `Clc1ccc2c(NCCCNC3CCCCC3)ccnc2c1`, which growth is on record?
Its growth is 85.3%.

With `COc1ccc2nc(NC(=O)CN3CCn4c(nnc4C(F)(F)F)C3)sc2c1` as the compound, how does the growth read?
The growth was 84.5%.

`Cc1[nH]c(C(=O)Nc2ccccc2OCc2cccc(C(=O)NC3CCCNC3)c2)c(Cl)c1Cl` (stereo not given) was tested. Which growth did it give?
The growth was -80.6% (active).

Which growth does the source give for `COc1ccc2c(CCc3ccc(Cl)cc3)c3[n+](cc2c1OC)CCc1cc2c(cc1-3)OCO2` here?
Its growth is -11.7% (active).

`CC(=O)Oc1ccc(C2=Cc3ccc(OC(C)=O)cc3OC2C)cc1` (stereo not given) was tested. Which growth did it give?
Its growth is 56.5%.

For `CCCN1CCN(c2ccc3nc(-c4ccc5nc(-c6cc(OC)ccc6OC)[nH]c5c4)[nH]c3c2)CC1`, which growth is on record?
Its growth is 114%.

How did the growth turn out when `C=C1CCC2C(C)(CO)C(O)CCC2(C)C1C/C=C1/C(=O)OCC1Oc1ccccc1C` (stereo not given) was run?
The growth was 60%.

`CCCCCCCCCCCC[n+]1ccc(CCCCCCCCC)cc1` was tested. Which growth did it give?
The growth was -53.8% (active).

Which growth does the source give for `O=C(/C=C/c1ccccc1)c1cccc(O)c1` here?
Its growth is 111% and 90.2%.

`CCCOc1ccc(/C=N/Nc2cc(C)nc3ccc(Cl)cc23)cc1` was tested. Which growth did it give?
Its growth is 8.78% (active).

For `Cn1c(NCCc2ccc(O)c(O)c2)nc2c1c(=O)n(Cc1ccc(Br)cc1)c(=O)n2C`, which growth is on record?
Its growth is 43.3%.

With `COc1ccc(NC(=O)c2sc3nc4c(cc3c2N)CCCC4)cc1` as the compound, how does the growth read?
The growth was 13.6%.

With `O=C1Nc2ccccc2/C1=C\c1c(-c2ccc(F)cc2)nc2ccccn12` as the compound, how does the growth read?
Its growth is 40.8%.

How did the growth turn out when `COc1ccc(C(=O)CSc2nccc(Nc3ccc(C(=O)O)cc3)n2)cc1` was run?
Its growth is 104%.

For `CCCCCCCCCCCCCCCCSC(=NCC)NCC`, which growth is on record?
The growth was -37.3% (active).

For `Cn1ncc2c(C(=O)c3ccc(F)cc3)nc(C(C)(C)C)nc21`, which growth is on record?
The growth was 93.5%.

`C[C@]12CCc3c(ccc4cc(O)ccc34)[C@@H]1CC[C@H]2O` was tested. Which growth did it give?
Its growth is 81.3%.

`COc1ccc(-c2no[n+]([O-])c2Nc2ccccc2Br)cc1` was tested. Which growth did it give?
The growth was 93.3%.

Which growth does the source give for `COc1ccc2c(c1)C(=O)/C(=C/c1ccc([N+](=O)[O-])s1)O2` here?
Its growth is -22.9% (active).

How did the growth turn out when `COc1cc(C2C=C(C)N=C3SC=NN32)cc(OC)c1OC` (stereo not given) was run?
The growth was 102%.

`CCN(CC)CCN1C(=O)c2c(c(C)c3c(oc4ccc(O)cc43)c2C)C1=O` was tested. Which growth did it give?
The growth was 47.5%.

How did the growth turn out when `O=C(Nc1cccc(-n2cc(-c3ccncc3)c(-c3ccc(O)c(Cl)c3)n2)c1)c1ccc(N2CCOCC2)c(C(F)(F)F)c1` was run?
Its growth is 65.9%.

With `CCCCCc1c(C)[nH]c(/C=c2\[nH]/c(=C3/C=c4ccccc4=N3)cc2OC)c1C` as the compound, how does the growth read?
Its growth is -63.8% (active).

With `O=C(/C=C/c1ccc(Oc2ccc(Br)cc2)cc1)c1ccc(Br)cc1` as the compound, how does the growth read?
Its growth is 98.3%.

For `Cc1ccc(C(=O)N/N=C/c2cccc([N+](=O)[O-])c2)cn1`, which growth is on record?
The growth was 89.5%.

Which growth does the source give for `Cc1cccc(C(=O)N(C(C)C)C(C)C)c1` here?
Its growth is 105%.

With `CC(=O)c1ccc(Nc2nc(Cl)nc(Oc3c(Cl)cccc3Cl)n2)cc1` as the compound, how does the growth read?
Its growth is 93.3%.

`O=C1CCC/C=C\C[C@H]2C=CC(=O)/C2=C/C[C@H](CCc2cccc(C(F)(F)F)c2)O1` was tested. Which growth did it give?
Its growth is -38.3% (active).

For `Ic1ccc(SSc2ccc(I)cc2)cc1`, which growth is on record?
The growth was 108%.

`Cn1cc(-c2nn3cc(-c4ccncc4)nc3s2)c2cc(F)ccc21` was tested. Which growth did it give?
The growth was 54.6%.

`O=C(CNc1c(Cl)cccc1Cl)Nc1ccc(-c2nc3ccccc3s2)cc1` was tested. Which growth did it give?
Its growth is -7.4% (active).

For `COc1cccc(CCC2CCCN(c3cc(C)nc(N)n3)C2)c1` (stereo not given), which growth is on record?
Its growth is 26.1%.

`O=C1/C(=C/c2ccccc2O)CC/C1=C\c1ccccc1O` was tested. Which growth did it give?
The growth was 34.3%.

Which growth does the source give for `CS(=O)(=O)c1nccc(-c2c(-c3ccc(F)c(OCCc4ccc(F)cc4)c3)nc3sccn23)n1` here?
The growth was -52.2% (active).
